# Test results published in the supplement of paper PMC8728848.
# The entries come from a sample that favours the strongest signals as a whole.
# Key:
# Test in all cases: glycan array binding signal (z-score within array); higher = stronger binding
# Conditions in all cases: glycan notation: IUPAC condensed, linker removed
# [1] = biological target: Fuc(a1-2)Gal(b1-3)GalNAc(a1-3)[Fuc(a1-2)]Gal(b1-4)Glc
# Method in brief: (§1)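 The binding signal is a Z-score computed within each array and averaged over linkers. Arrays of the same protein sequence at different concentrations or buffers were also averaged together. Data originate from 3228 arrays in the Consortium for Functional Glycomics database, kept only where the protein sequence was available.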
# [2] = biological target: Fuc(a1-2)Gal(b1-3)GlcNAc(b1-3)[Fuc(a1-2)Gal(b1-3)GlcNAc(b1-6)]GalNAc
# Method in brief: as §1
# [3] = biological target: Fuc(a1-2)Gal(b1-4)Fuc(a1-3)]GlcNAc(b1-2)Man(a1-3)[Fuc(a1-2)Gal(b1-4)[Fuc(a1-3)]GlcNAc(b1-2)Man(a1-6)]Man(b1-4)GlcNAc(b1-4)GlcNAc
# Method in brief: as §1
# [4] = biological target: Fuc(a1-2)Gal(b1-4)GlcNAc(b1-2)Man(a1-3)[Fuc(a1-2)Gal(b1-4)GlcNAc(b1-2)Man(a1-6)]Man(b1-4)GlcNAc(b1-4)GlcNAc
# Method in brief: as §1
# [5] = biological target: Fuc(a1-2)Gal(b1-4)GlcNAc(b1-2)Man(a1-3)[Fuc(a1-2)Gal(b1-4)GlcNAc(b1-2)Man(a1-6)]Man(b1-4)GlcNAc(b1-4)[Fuc(a1-6)]GlcNAc
# Method in brief: as §1
# [6] = biological target: Fuc(a1-2)Gal(b1-4)GlcNAc(b1-3)Gal(b1-4)GlcNAc(b1-2)Man(a1-3)[Fuc(a1-2)Gal(b1-4)GlcNAc(b1-3)Gal(b1-4)GlcNAc(b1-2)Man(a1-6)]Man(b1-4)GlcNAc(b1-4)GlcNAc
# Method in brief: as §1
# [7] = biological target: Fuc(a1-2)Gal(b1-4)GlcNAc(b1-6)GalNAc
# Method in brief: as §1
# [8] = biological target: Fuc(a1-2)[Gal(a1-4)]Gal(b1-4)GlcNAc
# Method in brief: as §1
# [9] = biological target: Fuc(a1-2)[GalNAc(a1-3)]Gal(b1-3)GlcNAc
# Method in brief: as §1
# [10] = biological target: Fuc(a1-2)[GalNAc(a1-3)]Gal(b1-4)[Fuc(a1-3)]GlcNAc
# Method in brief: as §1
# [11] = biological target: Fuc(a1-2)[GalNAc(a1-4)]Gal(b1-4)GlcNAc
# Method in brief: as §1
# Fuc(b1-3)GlcNAc = biological target: Fuc(b1-3)GlcNAc
# Method in brief: as §1
# [12] = biological target: Gal(a1-3)Gal(b1-3)GlcNAc(b1-3)GalNAc
# Method in brief: as §1
# Gal(a1-3)Gal(b1-4)Glc = biological target: Gal(a1-3)Gal(b1-4)Glc
# Method in brief: as §1
# Gal(a1-3)GalNAc = biological target: Gal(a1-3)GalNAc
# Method in brief: as §1
# Gal(b1-3)GalNAc(b1-3)Gal = biological target: Gal(b1-3)GalNAc(b1-3)Gal
# Method in brief: as §1
# [13] = biological target: Gal(b1-3)[Fuc(a1-4)]GlcNAc(b1-6)GalNAc
# Method in brief: as §1
# [14] = biological target: Gal(b1-3)[GlcNAc(b1-6)]GalNAc
# Method in brief: as §1
# Gal(b1-4)GlcNAc = biological target: Gal(b1-4)GlcNAc
# Method in brief: as §1
# [15] = biological target: Gal(b1-4)GlcNAc(b1-2)Man(a1-3)[Gal(b1-4)GlcNAc(b1-2)Man(a1-6)][Gal(b1-4)GlcNAc(b1-4)]Man(b1-4)GlcNAc(b1-4)[Fuc(a1-6)]GlcNAc
# Method in brief: as §1
# [16] = biological target: Gal(b1-4)GlcNAc(b1-3)Gal(b1-4)GlcNAc(b1-3)Gal(b1-4)GlcNAc(b1-2)Man(a1-3)[Gal(b1-4)GlcNAc(b1-3)Gal(b1-4)GlcNAc(b1-3)Gal(b1-4)GlcNAc(b1-2)Man(a1-6)]Man(b1-4)GlcNAc(b1-4)[Fuc(a1-6)]GlcNAc
# Method in brief: as §1
# [17] = biological target: Gal(b1-4)GlcNAc(b1-3)Gal(b1-4)GlcNAc(b1-3)Gal(b1-4)GlcNAc(b1-3)Gal(b1-4)GlcNAc(b1-2)Man(a1-3)[Gal(b1-4)GlcNAc(b1-3)Gal(b1-4)GlcNAc(b1-3)Gal(b1-4)GlcNAc(b1-3)Gal(b1-4)GlcNAc(b1-2)Man(a1-6)]Man(b1-4)GlcNAc(b1-4)GlcNAc
# Method in brief: as §1
# [18] = biological target: Gal(b1-4)GlcNAc(b1-3)Gal(b1-4)GlcNAc(b1-3)Gal(b1-4)GlcNAc(b1-3)Gal(b1-4)GlcNAc(b1-2)Man(a1-3)[Gal(b1-4)GlcNAc(b1-3)Gal(b1-4)GlcNAc(b1-3)Gal(b1-4)GlcNAc(b1-3)Gal(b1-4)GlcNAc(b1-2)Man(a1-6)]Man(b1-4)GlcNAc(b1-4)[Fuc(a1-6)]GlcNAc
# Method in brief: as §1
# [19] = biological target: Gal(b1-4)GlcNAc(b1-3)Gal(b1-4)GlcNAc(b1-3)Gal(b1-4)GlcNAc(b1-3)Gal(b1-4)GlcNAc(b1-2)[Gal(b1-4)GlcNAc(b1-3)Gal(b1-4)GlcNAc(b1-3)Gal(b1-4)GlcNAc(b1-3)Gal(b1-4)GlcNAc(b1-6)]Man(a1-6)[Gal(b1-4)GlcNAc(b1-3)Gal(b1-4)GlcNAc(b1-3)Gal(b1-4)GlcNAc(b1-3)Gal(b1-4)GlcNAc(b1-2)Man(a1-3)]Man(b1-4)GlcNAc(b1-4)[Fuc(a1-6)]GlcNAc
# Method in brief: as §1
# [20] = biological target: Gal(b1-4)GlcNAc(b1-3)Gal(b1-4)GlcNAc(b1-3)Gal(b1-4)GlcNAc(b1-3)Gal(b1-4)GlcNAc(b1-3)Gal(b1-4)GlcNAc(b1-2)Man(a1-3)[Gal(b1-4)GlcNAc(b1-3)Gal(b1-4)GlcNAc(b1-3)Gal(b1-4)GlcNAc(b1-3)Gal(b1-4)GlcNAc(b1-3)Gal(b1-4)GlcNAc(b1-2)Man(a1-6)]Man(b1-4)GlcNAc(b1-4)GlcNAc
# Method in brief: as §1
binder,measurement,setting,value
DrGal3 (Danio rerio) (protein) MDLSDALDAPPQQNNQQAGGPVWPGQPANPVWPGQPANPTWPGQPNQPAWPGQPNQQWPGQPGQPTAPGWPGPAPQTGPYGAPGQAPQVLTVPLDFPLQNGAYNKMLITINGEVKPNAKQFTVNLRRGNDIAFHINPRFSEGGKPVIVRNSMIGNNWGREERELPSFPFVPGKPFEMKILITDTEYKVAVNKSHLLEFKHRVFELNQITGLSIYNDVTLSTVNVETLQ,glycan array binding signal (z-score),[1],-0.254
same,glycan array binding signal (z-score),[2],-0.164
same,glycan array binding signal (z-score),[3],-0.125
same,glycan array binding signal (z-score),[4],-0.218
same,glycan array binding signal (z-score),[5],-0.209
same,glycan array binding signal (z-score),[6],1.52
same,glycan array binding signal (z-score),[7],-0.25
same,glycan array binding signal (z-score),[8],-0.087
same,glycan array binding signal (z-score),[9],-0.212
same,glycan array binding signal (z-score),[10],-0.206
same,glycan array binding signal (z-score),[11],-0.233
same,glycan array binding signal (z-score),Fuc(b1-3)GlcNAc,-0.277
same,glycan array binding signal (z-score),[12],-0.287
same,glycan array binding signal (z-score),Gal(a1-3)Gal(b1-4)Glc,-0.233
same,glycan array binding signal (z-score),Gal(a1-3)GalNAc,-0.007
same,glycan array binding signal (z-score),Gal(b1-3)GalNAc(b1-3)Gal,-0.183
same,glycan array binding signal (z-score),[13],-0.208
same,glycan array binding signal (z-score),[14],-0.231
same,glycan array binding signal (z-score),Gal(b1-4)GlcNAc,-0.237
same,glycan array binding signal (z-score),[15],-0.247
same,glycan array binding signal (z-score),[16],4.37
same,glycan array binding signal (z-score),[17],4.2
same,glycan array binding signal (z-score),[18],5.59
same,glycan array binding signal (z-score),[19],4.6
same,glycan array binding signal (z-score),[20],6.65
